The entries come from a sample that favours hits as a whole.
Sm TGR inh = blocks Schistosoma mansoni thioredoxin glutathione reductase; purified TGR, DTNB reduction, TNB absorbance 405 nm; hit rate 3% among 360,000; Potency, µM (top dose mostly 114 µM), actives largely listed as inhibitors; note: nearly all actives have a fitted effect of over 60% in size
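TGR 20 nM + NADPH 100 uM (dispensed conc.), cpd preinc 15 min RT; start with NADPH (500 uM addition) then DTNB (15 mM addition). Kinetic TNB absorbance, 405 nm filter. Four-parameter Hill fit across titration.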
Shiga inhibitor = inhibitors of Shiga toxin in Vero cells; Vero cells, Shiga toxin protein synthesis inhibition reporter; AID 2315; hit rate 9.2% among 290,000; inhibition, % at 38.7 µM; in the data active = inhibition mostly above about 28%, no sharp cut-off; inactive = mostly below about 43%
LmPK inhibitor = blocks Leishmania mexicana pyruvate kinase activity | purified LmPK, Kinase-Glo ATP luminescence, 1 h | Potency, µM (doses to about 57.5 µM), usual class: inhibitors | hit rate 0.37% among 290,000 | AID 1721
Target sequence (Q27686 whole entry, looked up): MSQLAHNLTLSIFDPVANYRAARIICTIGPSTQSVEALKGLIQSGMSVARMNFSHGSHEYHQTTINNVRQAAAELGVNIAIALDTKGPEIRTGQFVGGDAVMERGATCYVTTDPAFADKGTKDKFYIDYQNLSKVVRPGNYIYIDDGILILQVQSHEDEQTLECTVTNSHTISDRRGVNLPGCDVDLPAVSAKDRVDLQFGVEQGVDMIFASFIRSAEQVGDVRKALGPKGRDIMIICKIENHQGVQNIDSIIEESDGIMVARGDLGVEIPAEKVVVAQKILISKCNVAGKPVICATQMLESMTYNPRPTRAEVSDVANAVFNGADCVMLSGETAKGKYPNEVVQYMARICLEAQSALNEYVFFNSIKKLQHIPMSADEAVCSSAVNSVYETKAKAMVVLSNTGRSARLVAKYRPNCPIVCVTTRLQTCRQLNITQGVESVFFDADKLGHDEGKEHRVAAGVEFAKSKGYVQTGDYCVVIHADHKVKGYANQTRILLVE
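Kinase-Glo luminescence read after 1 h RT reaction of 0.1 nM LmPK with 0.5 mM PEP and 0.1 mM ADP. Activity scaled between uninhibited and enzyme-free controls.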
CHX counter = counter-screen for Shiga toxin inhibitors: cycloheximide protein synthesis inhibition; max response, %; cell reporter, cycloheximide protein synthesis inhibition counterscreen; hit rate 12% among 300,000; in the data active = max response mostly above about 13%, no sharp cut-off; inactive = mostly below about 14%; note: read at 38.3 µM for the half of the compounds with a filed dose
TbPYK inhibitor = T. brucei pyruvate kinase inhibition | Q57TT1 | TbPYK enzyme, Kinase-Glo Plus ATP luminescence, 45 min | Potency, µM (highest dose often 76.8 µM), most hits filed as inhibitors | hit rate 0.12% among 410,000 | AID 624173; note: nearly all actives have a fitted effect of over 50% in size
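Screened from lowest to highest concentration, compounds were pinned into TbPYK/substrate mixtures, and ADP (130 uM final) was added. Plates sat at room temperature for 45 min prior to Kinase-Glo Plus detection by luminescence.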
FBPA Giardia inh = inhibitors of Giardia lamblia fructose-1,6-bisphosphate aldolase | purified Giardia FBPA | A8B2U2 | Potency, µM (doses to about 59.6 µM), hits mostly inhibitors | hit rate 0.71% among 290,000; note: nearly all actives have a fitted effect of over 55% in size
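Giardia FBPA (40 nM reagent) was preincubated 10 min at RT with compound (up to 57.5 uM final), then substrate plus GAPDH/TPI/NAD/arsenate coupling system with diaphorase/resazurin was added; resorufin fluorescence (525/598 nm) was read after 20 min.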
Of the large screens only hits and unclear results are named; the others gave an inactive call. Unless noted, calls come from the whole dose curve; as a rule, active = well fitted curve in the direction sought with a large enough effect; inconclusive = small, poorly fitted or top-dose-only effect, or another doubt; inactive = no such curve, though single readings can be large; an effect the other way counts as inactive or inconclusive.

CCOC(=O)c1ccc2nc(NC(=O)c3cccs3)sc2c1	Shiga inhibitor 44, LmPK inhibitor inconclusive, CHX counter 39
O=C(CN1CCc2cc3c(cc2C1)OCCCO3)Nc1c(F)cccc1F	none (no result: FBPA Giardia inh)
CN(c1cccc(NC(=O)COc2ccc(Cl)cc2Cl)c1)S(C)(=O)=O	Shiga inhibitor 54, CHX counter 19
Cc1nnc(N2C(=O)C(O)=C(C(=O)c3ccco3)C2c2ccc(C(C)C)cc2)s1 (centres undefined)	Sm TGR inh inconclusive, Shiga inhibitor 64, CHX counter 40
Cc1ccc(NC(=O)c2nnn(CC(=O)Nc3ccc(C)c(Cl)c3)c2N)c(C)c1	none (no result: Shiga inhibitor, LmPK inhibitor, CHX counter, FBPA Giardia inh)
O=S(=O)(Cc1ccccc1)c1nnnn1-c1ccccc1	none (no result: Sm TGR inh, Shiga inhibitor, LmPK inhibitor, CHX counter, TbPYK inhibitor)
Cc1ccc(CNC(=O)CSc2ncc(S(=O)(=O)c3ccc(C)c(Cl)c3)c(=O)[nH]2)cc1	none (no result: Shiga inhibitor, LmPK inhibitor, CHX counter, FBPA Giardia inh)
O=C(CCC(=O)c1ccc[nH]1)c1ccc(Cl)cc1	Shiga inhibitor 100, CHX counter 46
Cc1nc(N)nc(-c2ccccc2O)n1	CHX counter 23.9
COc1ccc(NC(=O)CSc2nc(N)c(C(=O)Nc3ccc(N(C)C)cc3)s2)cc1	Shiga inhibitor 123.5
Oc1ccc2ccccc2c1N=Nc1ccc(F)cc1	none
COc1ccc(OCC(=O)N(Cc2cccc(OC)c2)C2CCS(=O)(=O)C2)cc1 (centres undefined)	none (no result: Shiga inhibitor, LmPK inhibitor, CHX counter, FBPA Giardia inh)
Cn1cc(C(=O)N/N=C/C2=C(N3CCOCC3)C(=C/c3ccc([N+](=O)[O-])cc3)/CC2)ccc1=O	none (no result: Sm TGR inh, Shiga inhibitor, LmPK inhibitor, CHX counter, FBPA Giardia inh)
CCOC(=O)c1[nH]c(C)c(C(=O)Nc2ccc(C)c(Cl)c2)c1C	CHX counter 9.0
CC(=O)c1cc2c(cc1NC(=O)CCn1cccc1)OCO2	Sm TGR inh 35µM
COc1ccc(Cn2c(-c3ccco3)nc3oc4cc(OC)ccc4c(=O)c3c2=O)cc1	Sm TGR inh inconclusive
COc1ccccc1CN(Cc1cc2cc3c(cc2[nH]c1=O)OCCO3)Cc1nnnn1Cc1ccco1	Sm TGR inh inconclusive, TbPYK inhibitor inconclusive
O=C(NC1CCCC1)c1ccc(CS(=O)Cc2ccccc2Cl)o1 (centres undefined)	Sm TGR inh 32µM (no result: FBPA Giardia inh)
COc1cc(/C=N/NC(=O)CN2CCOCC2)ccc1OCc1ccccc1	none
NS(=O)(=O)c1cccc(NC(=O)/C=C/c2cccs2)c1	Shiga inhibitor 48, CHX counter 30
Oc1[nH]c2ccc(Br)cc2c1N=NC(=S)NCC1CCCO1 (centres undefined)	none
CN(C)c1cccc(C(=O)Nc2cccc(S(=O)(=O)NC3=NCCC3)c2)c1	Shiga inhibitor 70, CHX counter 33 (no result: FBPA Giardia inh)
COc1cccc(NC(=O)Cn2c(=O)n(-c3cccc(OC)c3)c(=O)c3sc4ccccc4c32)c1	none (no result: Shiga inhibitor, LmPK inhibitor, CHX counter, FBPA Giardia inh)
Nc1nc(CSC(=S)N2CCOCC2)nc(Nc2ccc(F)cc2)n1	none
Cc1c(C(=O)NC2CCCCC2)oc2ccc(F)cc12	Shiga inhibitor 114, CHX counter 51
COc1ccc2sc(N(Cc3cccnc3)C(=O)c3cccs3)nc2c1	none (no result: Shiga inhibitor, LmPK inhibitor, CHX counter, FBPA Giardia inh)
Cc1ccccc1NC(=S)N/N=C/c1ccc(O)cc1O	Shiga inhibitor 100.5, CHX counter 41.4
O=C(Oc1ccccc1)c1ccc(COC(=O)c2cnccn2)cc1	LmPK inhibitor inconclusive, CHX counter 22
O=C(O)c1ccc(Nc2nc(-c3cccnc3)cs2)cc1O	none
CCCCSc1cc(C)nc(N)n1	Shiga inhibitor 54, CHX counter 31
O=C(Nc1ccc2c(c1)CCC2)c1ccccc1F	Shiga inhibitor 97, LmPK inhibitor inconclusive, CHX counter 63
Cc1ccc2nc(Cl)c(C3CC(c4ccco4)=NN3C(=O)CCCC(=O)O)cc2c1 (centres undefined)	Sm TGR inh 35µM
CC1=C(c2ccc(F)cc2)S(=O)(=O)N=C1N1CCC(C(=O)NCCc2cccc(C)c2)CC1	none (no result: Shiga inhibitor, LmPK inhibitor, CHX counter, FBPA Giardia inh)
Cc1ccc(S(=O)(=O)c2c(Nc3ccc(C)c(C)c3)sc(C(=O)c3ccc4c(c3)OCO4)c2N)cc1	none (no result: Shiga inhibitor, LmPK inhibitor, CHX counter, FBPA Giardia inh)
O=C(/C=C/c1cccnc1)c1ccccc1O	Sm TGR inh 20µM
O=C1CCCN1CCC1CCN(C2CC(=O)N(c3ccc(Cl)cc3)C2=O)CC1 (centres undefined)	Sm TGR inh 18µM
CCCc1nc2ccccc2c(=O)n1N	none
COc1ccc(CC(=O)Nc2ccc(-c3cn4ccccc4n3)cc2)cc1	Shiga inhibitor 112, CHX counter 25
CSc1ccc(C2C(C(=O)c3ccco3)=C(O)C(=O)N2c2nnc(SC)s2)cc1 (centres undefined)	Shiga inhibitor 75, CHX counter 36 (no result: FBPA Giardia inh)
Cc1n[nH]c(=O)c2c(NC(=O)CSc3nncs3)oc(C)c12	Sm TGR inh inconclusive (no result: Shiga inhibitor, LmPK inhibitor, CHX counter, FBPA Giardia inh)
Cn1cccc1/C=N/NC(=O)c1cccnc1	none

Screening data as filed in PubChem BioAssay.
